40 compounds from PubChem BioAssay (Tox21) can be followed below.

Inconclusive results are not listed. Entries that show only a call come without a potency. More than one record can exist for a structure, and the calls need not agree. The source made the active and inactive calls. The call rests on the fitted dose curve; in most records, active means well fitted inhibition curve with a large enough effect in the repeat runs; inconclusive means weak or mixed curves, or effect the other way; inactive means no such curve, though single readings can be large or run the other way.
Potency means the concentration at half of the fitted maximal effect.

A short description of this experiment: qHTS assay to identify small molecule antagonists of the retinoic acid receptor (RAR) signaling pathway (AID 1159552; further: nearly all actives have a fitted effect of over 50% in size). To be noted: C3RL4 RARE luciferase reporter, retinol-stimulated, 6 h; series mostly up to 92.4 µM. From the text:
National Center for Advancing Translational Sciences [NCATS]
NIH Chemical Genomics Center [NCGC]
U.S. Environmental Protection Agency [EPA]
National Institutes of Environmental Health Sciences [NIEHS]
National Toxicology Program [NTP]
U.S. Food and Drug Administration [FDA]
All-trans Retinoic acid (atRA) is the potent natural metabolite of retinol and plays an important role in normal embryonic development and maintenance of cellular phenotype in adult animals. atRA is the activating ligand for the retinoic acid receptors (RARs) which form heterodimers with retinoid X receptors (RXRs) on the retinoic acid response element (RARE). Through activation of the RAR/RXRs nuclear receptors, atRA regulates the transcription of a large number of protein-coding genes and regulatory RNAs. Intracellular levels of atRA are controlled by the retinol signaling pathway (RSP) that regulates the biosynthesis and catabolism of atRA to maintain physiological levels. Chemicals that interfere with the RSP can cause abnormal intracellular levels of atRA and therefore are potential developmental toxicants. To assess compounds for the potential adverse effect on embryonic development through interfering with retinol signaling, a cell-based RARE luciferase reporter gene assay was used. C3RL4 cell line (OARSA/CFSAN/FDA, Laurel, MD) was used to screen Tox21 10K compound library for identifying inhibitors of the RSP.
Tox21 Assay Protocol Summary:
C3RL4 cells were seeded at 1,000/well in 4 uL of assay medium into white solid 1,536-well tissue culture plates (Greiner Bio-One North America Inc. Monroe, NC) using a Multidrop Combi (Thermo Scientific, Waltham, MA) dispenser. After incubation at 37 C and 5% CO2 for an overnight, 23 nL of compounds dissolved in DMSO, positive control or DMSO only were transferred by a Pintool station (Kalypsys, San Diego, CA). One ul of 1 uM (final concentration) of Retinol was added right after the compound addition by using a Flying Reagent Dispenser (FRD) (Aurora Discovery, San Diego, CA). After 6 hr incubation at 37 C and 5% CO2, 5 uL of Amplite Luciferase reagent (AAT Bioquest Inc. Sunnyvale, CA) was added to each assay plate using an FRD. Luminescence was quantified on a ViewLux plate reader (PerkinElmer, Waltham, MA) after 30 min incubation at room temperature.
For orientation: In qHTS, concentration-response curves come from the screen itself.
Consider `CCc1cccc2c3c([nH]c12)C(CC)(CC(=O)O)OCC3` (stereo not given), for which the Potency entry was “inactive”.
Regarding `c1ccc2c(c1)ccc1cc3c(ccc4ccccc43)cc12`, the Potency result is “inactive”.
Next, `Cc1ccc(C(C)(C)C)cc1`: “inactive”; `CC(=O)Nc1ccc2c(c1)Cc1cc(NC(C)=O)ccc1-2`: “inactive”; `C=CC(=O)OCCCC`: “inactive”.
Take `c1ccc2c(c1)[nH]c1ccccc12`: the Potency result was “inactive”.
Next, `Nc1ccc2c(O)cc(S(=O)(=O)O)cc2c1`: “inactive”; `CC1(C)O[C@@H]2C[C@H]3[C@@H]4C[C@H](F)C5=CC(=O)C=C[C@]5(C)[C@@]4(F)[C@@H](O)C[C@]3(C)[C@]2(C(=O)CO)O1`: “inactive”; `O=C(O)CCCCCCCCCCCC(=O)O`: “inactive”.
Then `Nc1cc(Cl)c(N)c(Cl)c1`, with “inactive”; and `Cc1ccc2c(c1)C(=O)OC2=O`, with “inactive”; and `CCCOCCO`, with “inactive”.
Take `O=C(O)CCCC(=O)O`: the Potency result is “inactive”.
Turning to `Brc1nc2ccccc2s1`, the Potency result was “inactive”.
For the compound `O=[Se](O)O`, the Potency entry was “inactive”.
Regarding `CCOC(=O)C(C)Oc1ccc(Oc2cnc3cc(Cl)ccc3n2)cc1` (stereo not given), the Potency result was “inactive”.
With `C=C[Si](OCCOC)(OCCOC)OCCOC`, the Potency result was “inactive”.
In the case of `Cc1ccc(N)c([N+](=O)[O-])c1`, the Potency result was “inactive”.
As for `NCCS(=O)(=O)O`, the Potency result was “inactive”.
For `CC(=O)Oc1c(C)c(C)c2c(c1C)CC[C@@](C)(CCC[C@H](C)CCC[C@H](C)CCCC(C)C)O2`, the Potency entry was “inactive”.
On to `Nc1cc([N+](=O)[O-])ccc1C(=O)O`, for which the Potency result was “inactive”.
Next, `Nc1ccc2c(c1)C(=O)c1ccccc1C2=O`: “inactive”.
Consider `ClC/C=C/CCl`, for which the Potency entry was “inactive”.
As to `CC[C@]12CCCN3CCc4c(n(c5ccccc45)[C@@](O)(C(=O)OC)C1)[C@@H]32`, the Potency result is “inactive”.
Turning to `C1CN(SSN2CCOCC2)CCO1`, the Potency was 53.9 µM (active).
On to `CC1=CC(C)(C)Nc2ccccc21`, for which the Potency entry was “inactive”.
Next, `O=C(O)c1ccc(O)cc1`: “inactive”.
Next, `CCCCCC1C(=O)CCC1CC(=O)OC` (stereo not given): “inactive”; `CCCCCCOCCOCCO`: “inactive”; `CC1(C)NC(=O)N(c2ccc([N+](=O)[O-])c(C(F)(F)F)c2)C1=O`: “inactive”.
Then `C/C=C/C(=O)N(CC)c1ccccc1C`, with “inactive”.
Turning to `Cc1ccc(C)c(O)c1`, the Potency entry was “inactive”.
With `CC(=O)OC(C)C`, the Potency entry is “inactive”.
On to `CN(C)/N=N/c1nc[nH]c1C(N)=O`, for which the Potency result was “inactive”.
In the case of `Oc1c(Cl)ccc(Cl)c1Cl`, the Potency result was “inactive”.
Take `C=C1C[C@H]2[C@@H]3C=C(C)C4=CC(=O)CC[C@]4(C)[C@H]3CC[C@]2(C)[C@@]1(OC(C)=O)C(C)=O`: the Potency result is “inactive”.
In the case of `c1ccc2c(c1)ccc1ncccc12`, the Potency entry is “inactive”.
Regarding `CCCCCCCCCCCCO`, the Potency entry is “inactive”.
For the compound `O=Cc1ccccc1C=O`, the Potency was 30.6 µM (active) and inactive.
As for `Cc1cccc(Nc2ccccc2C(=O)O)c1C`, the Potency entry was “inactive”.
